Only some compounds are listed: those with a hit (about 3.2% of all), similar ones and a draw of the others.
LmPK inhibitor: inhibitors of Leishmania mexicana pyruvate kinase; Q27686; purified LmPK, Kinase-Glo ATP luminescence, 1 h; Potency, µM (highest dose often 57.5 µM), inactives show top-dose activity change, negative = inhibition, usual class: inhibitors; actives 0.37% (n = 290,000); AID 1721
Target sequence (Q27686 whole entry, looked up): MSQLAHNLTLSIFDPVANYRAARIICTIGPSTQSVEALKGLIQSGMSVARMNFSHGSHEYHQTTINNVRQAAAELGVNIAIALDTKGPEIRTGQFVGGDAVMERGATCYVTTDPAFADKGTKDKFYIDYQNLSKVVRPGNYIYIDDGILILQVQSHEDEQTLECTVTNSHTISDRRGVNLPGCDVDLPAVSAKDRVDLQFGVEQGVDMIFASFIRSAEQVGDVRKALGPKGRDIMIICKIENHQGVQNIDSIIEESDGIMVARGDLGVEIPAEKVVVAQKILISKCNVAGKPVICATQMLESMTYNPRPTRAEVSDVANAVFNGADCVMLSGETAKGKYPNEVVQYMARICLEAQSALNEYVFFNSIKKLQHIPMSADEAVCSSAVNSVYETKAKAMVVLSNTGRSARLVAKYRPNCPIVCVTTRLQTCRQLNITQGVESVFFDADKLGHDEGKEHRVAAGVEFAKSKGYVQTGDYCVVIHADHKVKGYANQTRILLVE
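Purified LmPK (0.1 nM) with 0.5 mM PEP and 0.1 mM ADP in imidazole buffer pH 7.2 with MgCl2/KCl, 1 h at room temperature. ATP formed was read by luciferase luminescence and normalized to no-enzyme and uninhibited controls.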
AMA1-RON2 inh: AMA1-RON2 (P. falciparum) interaction inhibition; Potency, µM (titrated, usually from 58.2 µM), without a hit: at the highest dose activity change, negative = inhibition, actives largely listed as inhibitors; AID 720542; AlphaScreen AMA1-biotinylated RON2 peptide binding; actives 0.2% (n = 360,000);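 note: 0% = vehicle wells and -100% = peptide control; nearly all actives have a fitted effect of over 45% in size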
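AMA1 (3D7) with his tag at 25 nM final met compounds first, then biotinylated RON2 peptide at 25 nM; detection used donor plus acceptor beads, 10 µg/mL apiece, read by AlphaScreen after 30 min at room temperature.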
Sm TGR inh: S. mansoni TGR enzyme inhibition. Q962Y6. purified TGR, DTNB reduction, TNB absorbance 405 nm. Potency, µM (doses to about 114 µM), inactives show at the highest dose activity change, negative = inhibition, usual class: inhibitors. actives 3% (n = 360,000). AID 485364; note: nearly all actives have a fitted effect of over 60% in size
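First, TGR (20 nM dispensed) and NADPH were mixed with compound. Second, a 15 min room-temperature incubation followed. Third, further NADPH and then DTNB were added to start the reaction. Finally, TNB absorbance was monitored kinetically.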
RE007 growth inh: less growth of the S. pombe RE007 Vpr strain | Potency, µM (doses to about 92.2 µM), for inactives: at the highest dose activity change, negative = less growth, most hits filed as inhibitors | actives 0.21% (n = 360,000) | S. pombe RE007 Vpr strain, BacTiter-Glo ATP luminescence, 24 h | AID 651644; active = well fitted falling curve with a large enough effect; inconclusive = small, poorly fitted or top-dose-only effect; inactive = no such curve, though single readings can be large or run the other way; note: nearly all actives have a fitted effect of over 50% in size
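Fission yeast RE007 carrying one integrated HIV-1 vpr copy, seeded at OD 0.01 in PMG+AL medium with 23 nL pinned compound. Grown 24 h at 30 degrees; viability read by BacTiter-Glo luminescence after 5 min.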
TbPYK inhibitor: T. brucei pyruvate kinase inhibition | Q57TT1 | TbPYK enzyme, Kinase-Glo Plus ATP luminescence, 45 min | Potency, µM (doses to about 76.8 µM), inactives show at the highest dose activity, negative = inhibition, usual class: inhibitors | actives 0.12% (n = 410,000) | AID 624173; note: nearly all actives have a fitted effect of over 50% in size
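Enzyme and substrate buffer are dispensed first and compound is pin-transferred. ADP at 130 uM final then starts the reaction, which runs 45 min at room temperature. Detection reagent is added for 10 min before luminescence is imaged.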
* = called active by the depositor; ? = inconclusive; nt = no result given; [ ] = dose if it differs, or a comment. Unless noted, calls come from the whole dose curve; as a rule, active = well fitted curve in the direction sought with a large enough effect; inconclusive = small, poorly fitted or top-dose-only effect, or another doubt; inactive = no such curve, though single readings can be large; an effect the other way counts as inactive or inconclusive. Unless noted, % is set by controls: 0 for no effect and ±100 for the full control effect; potency is the fitted concentration of half-maximal effect.

SMILES	LmPK inhibitor	AMA1-RON2 inh	Sm TGR inh	RE007 growth inh	TbPYK inhibitor
Nc1c(N(Cc2ccco2)C(=O)COc2ccccc2Cl)c(=O)[nH]c(=O)n1Cc1ccccc1	nt	-6.6%	50.1µM*	4.6%	-11.9%
CC(/C=N/NC(=O)c1cc(-c2ccccc2)nc2ccccc12)=C\c1ccco1	-0.7%	12.7%	2.1%	-19.0%	-5.5%
Cc1nc(-c2ccc(S(=O)(=O)N(C)Cc3ccccc3)cc2)co1	nt	nt	-12.8%	nt	-3.0%
COc1ccc(-c2csc(NC(=O)CS(=O)(=O)c3ccccc3)n2)c(OC)c1	nt	-2.5%	nt	4.8%	-5.6%
O=C(O)/C=C/C(=O)c1ccc(O)cc1	8.2%	0.4%	3.16µM*	9.7%	-26.7%
CC1=C/C(=C(\c2cc(C)c(O)c(Br)c2)c2ccccc2S(=O)(=O)O)C=C(Br)C1=O	7.94µM*	?	?	?	?
COc1ccc(-c2cn3ccc4ccccc4c3n2)cc1	-20.8%	-9.6%	-16.6%	-14.3%	1.6%
O=C(O)C(Cc1cc(I)c(O)c(I)c1)c1ccccc1 (centres undefined)	nt	nt	nt	nt	1.1%
COc1ccc(S(=O)(=O)N[C@@H](CSCc2ccccc2)C(=O)O)cc1	-9.7%	3.3%	39.8µM*	17.5%	1.6%
CCOC(=O)CC(=O)CSc1nc2ccc(C)cc2cc1C#N	20µM*	23.9%	-4.4%	-11.0%	?
CC(=O)/C(N=Nc1ccc(SC(F)F)cc1)=C(\C)O	-9.9%	10.9%	1.5%	-5.5%	-3.2%
O=C(CCn1c(=O)c2cccn2c2cccnc21)N1CCN(c2ccccc2F)CC1	nt	nt	-8.6%	nt	-0.6%
Cc1nn2c(=O)cc(COC(=O)c3ccccc3NC(=O)C(C)C)nc2s1	nt	nt	-2.6%	nt	6.8%
CCOC(=O)CNCCC(=O)c1ccc(Br)cc1	-0.7%	-4.0%	?	35.5µM*	-9.1%
CC(=O)Nc1ccc(NC(=O)c2nc(S(=O)(=O)Cc3ccc(F)cc3)ncc2Cl)cc1	nt	nt	3.16µM*	nt	5.6%
CC(C)CCNC(=O)c1ccc(C2SCC(=O)N2Cc2ccco2)cc1 (centres undefined)	-1.1%	-1.5%	25.1µM*	15.5%	0.0%
CCOc1cc(/C=C2/C(=O)ON=C2C)ccc1OCc1ccc(F)cc1	-10.8%	-3.3%	0.0%	15.2%	-4.5%
Cc1noc(NS(=O)(=O)c2ccc(NC(=O)c3ccc(Br)cc3)cc2)c1C	nt	nt	-10.9%	nt	1.1%
NC(C(=O)O)C(c1ccccc1)C(F)F (centres undefined)	-12.1%	27.3%	56.2µM*	-8.3%	5.5%
CCn1c(C(=O)N2CCCC(C(=O)NCCc3ccc(C)cc3)C2)cc2sccc21 (centres undefined)	0.7%	11.6%	4.7%	9.9%	35.5µM*
CC12CC3CC(C)(C1)CC(C(=O)NC1=NCCS1)(C3)C2	2.8%	20.7%	2.9%	5.62µM*	-8.1%
Cc1ccc(NC(=O)C2CCN(c3nc4ccccc4[nH]3)CC2)c(C)c1	nt	nt	-2.4%	nt	-13.6%[15.4 µM]
Cc1ccc(-c2nc3nc(C)cc(N4CCN(c5cc(Cl)ccc5C)CC4)n3n2)cc1	nt	nt	-33.5%	nt	2.3%
COc1ccc(-c2csc(NC(=O)CCS(=O)(=O)c3ccccc3)n2)c(OC)c1	4.2%	0.6%	14.1µM*	3.2%	7.3%
N#Cc1ccc(C(=O)OCCc2cc3ccccc3c(=O)o2)cc1	nt	-3.7%	-2.0%	-2.1%	1.3%
SMILES	LmPK inhibitor	AMA1-RON2 inh	Sm TGR inh	RE007 growth inh	TbPYK inhibitor
Oc1ccc2ccccc2c1CN1CCN(C/C=C/c2ccccc2)CC1	-1.9%	-12.3%	2.82µM*	-28.0%	-8.9%
Cc1ccc(C)c(N(C)C(=O)c2cc3c(s2)-c2ccccc2OC3)c1	nt	nt	-6.4%	nt	0.4%
Fc1ccc(C2CC(c3ccco3)=Nc3ccccc3S2)cc1 (centres undefined)	14.2%	-16.9%	-1.6%	25.1µM*	3.6%
COC(=O)c1cnn2c(C)c(Cc3c(C)cc(C)cc3C)c(C)nc12	nt	nt	3.5%	nt	-3.1%
COc1ccc(C(C#N)=C2C=C(Cl)C(=NO)C=C2Cl)cc1	nt	22.4µM*	nt	-8.7%	-1.0%
O=C(Nc1ccc2oc(-c3cccnc3)nc2c1)c1ccc(-c2cccc(OC(F)(F)F)c2)o1	nt	nt	10µM*	nt	-12.9%
O=S(=O)(c1ccccc1)N1CCN(Cc2c(O)ccc3ccccc23)CC1	nt	-1.7%	nt	-14.5%	6.2%
Cc1ccc(NC(=O)c2ccc3c(O)c(S(=O)(=O)c4ccc(Cl)cc4)c(=O)[nH]c3c2)cc1	nt	nt	5.1%	nt	3.2%
CCN1CCCC(CO)(Cc2ccccc2)C1 (centres undefined)	4.9%	8.4%	?	-2.2%	0.6%
CN1CCN(c2ccc(-c3cc(O)c4ncccc4c3)cc2)CC1	nt	nt	-4.4%	nt	nt
COC(=O)c1c(NC(=O)c2cc3nc(-c4ccc(Br)cc4)cc(C(F)(F)F)n3n2)sc2c1CCCC2	nt	nt	0.9%	nt	-2.9%
COc1ccc2nc(Sc3c([N+](=O)[O-])nc(C)n3Cc3ccccc3)[nH]c2c1	3.6%	-3.1%	-54.3%	-1.0%	-3.2%
Cn1cccc1/C=C1\Cc2ccccc2C1=O	-11.4%	-3.8%	2.6%	-18.3%	-14.5%
COc1ccc2[nH]c(=O)c(CN(Cc3nnnn3Cc3ccco3)C3CCCCC3)cc2c1	16.2%	?	56.2µM*	15.3%	-20.8%
CC(=O)c1ccc(NC(=O)c2ncn(-c3ccccc3)n2)cc1	nt	nt	-7.4%	nt	2.0%
COc1ccc(CNC(=O)C2Cc3c(-c4ccccc4Oc4ccccc4)ccnc3O2)cc1OC (centres undefined)	nt	-15.9%	nt	-4.9%[18.4 µM]	-1.8%
O=C1c2ccccc2-c2c1cccc2C(=O)N1CCN(C(=O)c2ccco2)CC1	0.3%	-0.5%	20µM*	15.6%	?
O=C(Oc1cc(=O)oc2c1c(=O)n1c3c(cccc23)CC1)c1ccccc1	-3.4%	-9.3%	10µM*	?	-0.5%
O=C1OC(c2ccc(Br)cc2)=N/C1=C\c1ccco1	-5.9%	-17.7%	-23.9%	-14.6%	-1.5%
CCNC(=O)CSc1nnc(C2CC2)n1-c1ccccc1	-3.4%	4.4%	6.4%	9.7%	-6.9%
Fc1ccccc1Nc1nc2ccccc2o1	15.8µM*	20.1%	10.8%	?	?

Assay outcomes (PubChem)
